# The list is not random: actives were taken first. Their share in the collection is about 1.5%.
# Six1-Eya2 inh: blocks human Six1 binding to Eya2 | Q15475+O00167 | AlphaScreen GST-Six1/His-Eya2 binding, biochemical; active compounds read low | activity change, % (concentration not given with the values) | 360,000 tested, 0.56% active; in the data active means activity change below about -65%; inconclusive means mostly about -30% to -63%
#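 AlphaScreen luminescence read after one hour at 37 °C in darkness. Pin-transferred compounds met GST-Six1 and His-Eya2 protein (5X stock 250 nM/500 nM) plus glutathione donor and Ni-chelate acceptor beads (5X, 50 ug/mL).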
# CtBP-E1A blk: CtBP/E1A binding inhibition. AlphaScreen GST-E1A/His-CtBP binding, 1536-well; active compounds read low. activity change, % (concentration not given with the values). 340,000 tested, 0.49% active. AID 651724; in the data active means activity change below about -65%; inconclusive means mostly about -30% to -63%
#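 In 5 uL wells, 23 nL compound meets equimolar GST-E1A and His-CtBP (5X stock 125 nM each) for 2 h, 37 °C. Beads (5X, 50 ug/mL) then 1 h, 37 °C, dark.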
# GALK inh: galactokinase (human) inhibition; P51570; Purified GALK, Kinase-Glo residual ATP luminescence; Potency, µM (series often up to 57.5 µM), actives largely listed as inhibitors; 270,000 tested, 0.007% active
#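 ATP-depletion format; final 35 uM ATP, 100 uM D-galactose, 5 nM enzyme; pH 8.0 HEPES/Mg2+ buffer; 60 min RT; luminescence read 10 min after detection reagent.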
# Eya2 inh: Eya2 (human) phosphatase inhibition; O00167; recombinant Eya2, OMFP fluorescence dephosphorylation (OMFP is methylfluorescein phosphate); Potency, µM (top dose mostly 76.9 µM), most hits filed as inhibitors; 330,000 tested, 0.006% active
# Target sequence (O00167 whole entry, looked up): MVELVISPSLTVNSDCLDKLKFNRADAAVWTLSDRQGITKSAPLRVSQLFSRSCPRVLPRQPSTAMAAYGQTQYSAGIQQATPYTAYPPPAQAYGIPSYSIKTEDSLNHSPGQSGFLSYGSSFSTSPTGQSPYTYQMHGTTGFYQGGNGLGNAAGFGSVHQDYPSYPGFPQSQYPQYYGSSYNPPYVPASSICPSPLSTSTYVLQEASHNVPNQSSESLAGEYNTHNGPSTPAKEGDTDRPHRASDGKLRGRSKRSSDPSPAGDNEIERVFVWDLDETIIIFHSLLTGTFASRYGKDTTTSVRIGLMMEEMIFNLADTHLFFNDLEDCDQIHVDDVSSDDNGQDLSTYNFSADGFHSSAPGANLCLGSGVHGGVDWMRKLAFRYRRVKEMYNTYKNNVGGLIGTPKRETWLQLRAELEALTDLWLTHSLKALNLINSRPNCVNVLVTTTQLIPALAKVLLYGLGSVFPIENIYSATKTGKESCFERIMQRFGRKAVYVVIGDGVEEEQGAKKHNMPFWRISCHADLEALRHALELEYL
#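 Eya2 (0.2 uM) preincubated 10 min at ambient with compound, then OMFP substrate added at 50 uM; 10 min reaction in 50 mM HEPES pH 7.5, 50 mM NaCl, 5 uM MgCl2, 0.05% BSA, 1 mM DTT. Fluorescence read at Ex 485/Em 525 nm.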
# TrxR1 inh: inhibitors of rat thioredoxin reductase 1 | O89049 | recombinant rTrxR1, NADPH fluorescence consumption, selenite substrate | Potency, µM (doses to about 114 µM), actives largely listed as inhibitors | 390,000 tested, 1% active | AID 588453; further: nearly all actives have a fitted effect of over 65% in size
#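 Rat TrxR1 (90 nM in the dispensed reagent) was pre-reduced with 400 uM NADPH for 5 min at room temperature, then incubated with compound for 15 min. After 400 uM selenite was added, NADPH fluorescence (Ex 340/Em 450 nm) was followed for 8 min.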
# TrxR1 substrate: is turned over as a substrate by rat TrxR1; Potency, µM (series often up to 114 µM); purified TrxR1 substrate turnover, NADPH consumption readout; AID 588456; O89049; 390,000 tested, 0.01% active; further: nearly all actives have a fitted effect of over 50% in size
#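 Rat TrxR1, dispensed at 90 nM, was prereduced with 400 uM NADPH (final) for 5 min at ~22 deg C, then incubated with compound 15 min before 400 uM selenite. A first-read NADPH fluorescence drop versus no-compound background flagged substrates.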
# Hits are given with their value; i = inactive; ? = inconclusive; nt = no result shown. Unless noted, the call rests on the fitted dose curve; in most records, active means well fitted curve in the direction sought with a large enough effect; inconclusive means small, poorly fitted or top-dose-only effect, or another doubt; inactive means no such curve, though single readings can be large; an effect the other way counts as inactive or inconclusive.
SMILES,Six1-Eya2 inh,CtBP-E1A blk,GALK inh,Eya2 inh,TrxR1 inh,TrxR1 substrate
O=C1/C(=C/c2ccsc2)CC/C1=C\c1cccs1,nt,nt,nt,i,i,i
O=c1cc(CO)oc(C(Nc2ccccn2)c2ccccc2Cl)c1O (stereo not given),i,i,i,i,i,i
COc1ccc(C(=O)N/N=C/C(Br)=C/c2ccccc2)cc1,i,?,i,i,i,i
Cc1ccc(-c2onc(C)c2C)cc1S(=O)(=O)N1CCC(C)CC1,nt,nt,nt,nt,i,i
CC(=O)OCCCNc1cc(Sc2ccc(Cl)cc2)c2nonc2c1[N+](=O)[O-],i,i,i,i,3.2µM,i
Cc1ccc(C(=O)/C=C/C(=O)O)cc1,i,nt,i,i,2.82µM,i
Cc1ccc(NC(=O)c2cnn(-c3ccc(C)c(C)c3)c2C2CCN(C(=O)OC(C)(C)C)CC2)c(C)c1,nt,nt,nt,nt,i,i
O=C(Cc1ccc(F)cc1)Oc1ccc(C(=S)N2CCCC2)cc1,-71,i,i,i,i,i
CCn1nc(C)cc1C(=O)Sc1cccc(Br)c1,i,i,i,i,7.94µM,i
CC(=O)Nc1nonc1-c1nnc(SCC(=O)Nc2cccc(C)c2C)n1-c1ccccc1,nt,nt,nt,nt,i,i
CCn1c2ccccc2c2cc(/C=C3/C=Cc4ccccc43)ccc21,nt,nt,nt,nt,i,i
O=c1cc(/N=C/c2coc3cc(Br)ccc3c2=O)[nH]c(=S)[nH]1,i,i,i,i,?,i
CCOC(=O)c1ccc(N2C(=O)CC(Sc3nc(C)cc(C)n3)C2=O)cc1 (stereo not given),i,nt,i,i,i,i
Cc1ccc(S(=O)(=O)N2CCN(c3nc(-c4ccc(CN5CCOCC5)s4)nc4ccccc34)CC2)cc1,nt,nt,nt,nt,i,i
CC(=O)Nc1ccc(NC(=O)c2nc(S(=O)(=O)Cc3ccccc3)ncc2Cl)cc1,i,nt,i,i,i,i
C=C1CC(Cn2cc(Br)c(=O)[nH]c2=O)(c2ccc(-c3ccccc3)cc2)OC1=O (stereo not given),i,i,nt,nt,7.08µM,i
COc1ccccc1NC(CC(=O)c1ccccc1)C(=O)OCC(=O)c1ccc(F)cc1 (stereo not given),i,i,i,i,35µM,i
O=C(Nc1ccccc1)c1ccc(NC(=O)C2CC2)cc1,i,i,i,i,i,i
Cn1c(N)c(C(=O)COC(=O)c2cc(-c3ccco3)nc3ccccc23)c(=O)n(Cc2ccccc2)c1=O,nt,nt,nt,i,nt,nt
O=C(NCCO)c1ccc2nc(-c3ccco3)c(-c3ccco3)nc2c1,?,i,i,i,8.91µM,i
COc1ccccc1NC(=O)c1c(NCc2ccc(C)o2)sc2c1CCCCC2,nt,nt,nt,nt,14.1µM,i
CCN(Cc1ccc(OC)c(F)c1)C(=O)CCl,i,i,i,i,25.1µM,i
CCOC(=O)CSc1[nH]c2cc(OC)ccc2c1[N+](=O)[O-],i,i,i,i,i,i
CC1CCCC(NC(=O)COC(=O)/C=C/c2ccco2)C1C (stereo not given),i,i,nt,i,22µM,i
CC(=O)Nc1ccc(S(=O)(=O)NCCC(=O)OCC(=O)N2CCN(C(=O)c3ccco3)CC2)cc1,i,i,i,i,?,i
SMILES,Six1-Eya2 inh,CtBP-E1A blk,GALK inh,Eya2 inh,TrxR1 inh,TrxR1 substrate
O=[N+]([O-])c1ccc2[nH]c(O)c(N=NC(=S)Nc3cccnc3)c2c1,-80.2,-87.8,i,i,i,i
Cc1ccccc1NC(=O)CSc1ccc(-c2ccco2)nn1,i,i,i,i,?,i
COc1ccc(-c2nc3ccccn3c2NC2CCCCC2)cc1SC1CCCCC1,i,i,nt,i,i,i
COc1ccc(OC)c(/C=C/C(=O)Oc2ccc(C(C)=O)cc2)c1,i,-88,i,i,i,i
O=C(NNC(=S)NC(=O)c1ccccc1[N+](=O)[O-])c1ccccc1O,-73.5,-94.3,i,i,i,i
C#CCSc1nncn1C(=O)/C=C/c1ccccc1,i,i,nt,i,22µM,i
O=C(COC(=O)c1ccco1)NCc1ccc(Cl)cc1Cl,i,i,nt,i,79µM,i
CC(=O)Nc1cccc(C(=O)/C=C/c2ccc[nH]2)c1,i,nt,i,i,70.8µM,i
COc1ccc(-c2nc(CCNC(=O)Cc3ccc(F)cc3)cs2)cc1,nt,nt,nt,nt,i,i
C=CCN1C=C/C(=C\C=C(C#N)C#N)c2ccccc21,?,-78.6,i,i,i,i
COc1ccc(NC(=O)c2cc3c(=O)n(C)c4cc(Cl)ccc4c3s2)cc1Cl,nt,nt,nt,nt,i,i
Cc1ccc(C2=NOC(=O)/C2=C\c2ccc(C)o2)cc1,i,i,i,i,i,i
COc1ccc(-c2nc3ccc(NC(C)=O)cc3c(=O)n2Cc2cccc(Cl)c2)cc1COc1ccc(NC(C)=O)cc1,nt,nt,nt,nt,14µM,i
CS(=O)(=O)c1ncc(Cl)c(C(=O)N(Cc2ccc(Cl)cc2)Cc2ccco2)n1,nt,nt,nt,nt,0.71µM,i
O=C1CCC[C@@H]2C[C@@]3(C[C@@H]4CCN1[C@H]24)Nc1ccccc1NC3=NC1CCCCC1,nt,nt,nt,nt,i,i
CCOC(=O)Cn1nc(-c2ccccc2)c2cnc3ccc(OCC)cc3c21,nt,nt,nt,nt,i,i
CCN1CCN(C(c2ccccc2Cl)c2c(O)cc(C)n(CCOC)c2=O)CC1 (stereo not given),nt,nt,nt,nt,10µM,i
O=C(Nc1ccccc1C(=O)O)c1ccc(NC(=O)C2CCCCC2)cc1,-83,-77,i,i,i,i
Cc1ccc(C(O)(C(=O)NN(C(=O)c2ccccc2)c2ccccc2)c2ccc(C)cc2)cc1,i,i,i,i,i,i
Cc1cccc(NC(=O)COC(=O)c2ccc([N+](=O)[O-])o2)c1C,i,i,i,i,?,i
CC1CCCC(NC(=O)COC(=O)/C=C/c2ccc([N+](=O)[O-])cc2)C1C (stereo not given),i,i,nt,i,i,i
CC(C(=O)O)N1C(=O)/C(=C/C=C/c2ccco2)SC1=S (stereo not given),-74.0,i,i,i,14.1µM,i
O=Cc1ccc(Sc2nnc(-c3ccccc3)o2)c([N+](=O)[O-])c1,i,i,i,i,5µM,i
CC(C)NC(=O)Cn1nc(N2CCN(c3ccccc3)CC2)ccc1=O,nt,nt,nt,nt,i,i
Cc1oc(-c2ccccc2)nc1CS(=O)CC(=O)NC1CCCCCC1 (stereo not given),i,i,i,i,31.6µM,i
CCOC(=O)C1CCN(C2=C(NS(=O)(=O)c3ccc(Br)cc3)C(=O)c3ccccc3C2=O)CC1,-79.7,nt,i,i,i,i

# Screens: PubChem BioAssay, National Center for Advancing Translational Sciences (NCATS)
